Assay results from PubChem BioAssay.
Unmarked numbers belong to inactive results. How the calls were made is not given here.

molecular target: Pantothenate synthetase (Mycobacterium tuberculosis (strain ATCC 25618 / H37Rv)) (UniProt P9WIL5); experiment: Coupled enzyme confirmation of inhibitors against recombinant Mtb PanC (AID 375); conditions: coupled enzyme assay; at 10 µM, stronger effect = higher value;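 further: 0% = full reaction with vehicle and 100% = no enzyme background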
Sequence (P9WIL5 whole entry, looked up): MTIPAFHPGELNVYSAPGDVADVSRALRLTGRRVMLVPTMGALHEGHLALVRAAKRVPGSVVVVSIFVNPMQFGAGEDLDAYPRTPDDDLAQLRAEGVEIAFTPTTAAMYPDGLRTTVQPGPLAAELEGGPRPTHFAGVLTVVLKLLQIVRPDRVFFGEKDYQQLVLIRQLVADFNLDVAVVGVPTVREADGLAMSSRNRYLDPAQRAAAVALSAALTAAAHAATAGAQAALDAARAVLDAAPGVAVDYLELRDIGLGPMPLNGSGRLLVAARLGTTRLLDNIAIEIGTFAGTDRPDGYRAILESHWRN

Compound	inhibition
COc1ccc(NC(=O)CSc2nc3c(c(=O)n2-c2ccc(F)cc2)SCC3)cc1	0%
Cn1c(-c2cc(Br)ccc2O)n[nH]c1=S	2%
COc1cc(C2c3c(oc4c(C)cc(C)cc4c3=O)C(=O)N2Cc2cccnc2)cc(OC)c1OC (stereo not given)	2%
O=C(CC1Oc2ccccc2NC1=O)NCCCN1CCOCC1 (stereo not given)	0%
COc1nc(OC)nc(N2CCC(C(=O)NC3CCCCCC3)CC2)n1	11%
COc1ccc(C2C(C#N)=C(C)NC3=C2C(=O)CC(C)(C)C3)c(OC)c1 (stereo not given)	0%
COc1cc(C2c3c(n[nH]c3C)C(=O)N2c2ccc(C)cc2)ccc1O (stereo not given)	0%
CCN(CC)CCOC(=O)c1c(C)oc2ccc(O)cc12	0%
CCOC(=O)CC1(CC(=O)OCC)NC(=O)c2c(C)sc(C(=O)OCC)c2N1	1%
COc1ccc(CN2C(=O)c3cccnc3C2Nc2cc(Cl)ccc2OC)cc1 (stereo not given)	3%
CCS(=O)(=O)c1nc2ccccc2n1Cc1ccccc1Cl	1%
Cc1ccc(Nc2nc(CSc3nnnn3C)cs2)cc1	0%
CCCCCCC(C)n1[nH]c(=O)c2c(C)cc(=O)[nH]c21 (stereo not given)	5%
CCOc1ccccc1N(C(=O)Cn1nnnc1-c1ccc(C)o1)C(CC)C(=O)NC(C)(C)C (stereo not given)	0%
COc1ccc(NC(=O)NCCN2C(=O)C3C4C=CC(C4)C3C2=O)cc1 (stereo not given)	1%
Cc1ccccc1Nc1cc2ccccc2c(=O)[nH]1	2%
COc1cccc(-n2c(C)nc3c(cnn3-c3ccc(Cl)cc3)c2=O)c1	4%
CC(C)c1ccc(-c2nc(N3CCOCC3)[nH]c(=O)c2C#N)cc1	7%
CC1CCc2nn(CC(=O)N3CCN(C(=O)c4ccco4)CC3)cc2C1 (stereo not given)	10%
O=C(CSc1nnc2ncccn12)N1CCCCCC1	0%

Compound	inhibition
Cn1cccc1Cc1nnc(SCC(=O)NCc2ccc(F)cc2)n1-c1ccc(F)cc1	2%
CCCCC(=O)Nc1ccc(NC(=O)C2CC2)nc1	2%
COc1cccc(C2=NOC(C(=O)Nc3cc(C)nn3-c3ccccc3)C2)c1OC (stereo not given)	0%
COc1ccc(CCn2c(C)cc(C(=O)CSc3nnnn3C)c2C)cc1	0%
CCOC(=O)c1cc(C)sc1N1C(=O)C2C3C=CC(C3)C2C1=O (stereo not given)	0%
Cc1cccn2cc(-c3ccccc3)nc12	0%
COc1cc(NC(=O)c2nccnc2C(=O)O)cc(OC)c1	5%
O=C(C1CCCCC1)N1CCC(c2nc3c(nnn3Cc3ccccc3Cl)c(=O)[nH]2)CC1	4%
CC(C)COC(=O)C1[C@H]2C(=O)N(Cc3cccs3)C[C@]23C=C[C@H]1O3 (stereo not given in full)	1%
O=c1[nH]c(NCc2ccccc2)nc2c1CCCC2	0%
COCCCN(C(C)=O)c1nc(-c2ccccc2)cs1	0%
CSc1cccc(NC(=O)C2CCN(S(=O)(=O)c3ccc(F)cc3)CC2)c1	0%
Cc1ccc2c(c1)C(N1CCCC1=O)CC(c1ccco1)N2 (stereo not given)	0%
CCOC(=O)C1CCN(c2c(NC3CCCCCCC3)c(=O)c2=O)CC1	3%
CC(NS(=O)(=O)c1ccc(F)cc1)C(c1cccs1)N1CCN(C)CC1 (stereo not given)	0%
CN1CCN(C(=O)c2ccc(CS(=O)(=O)c3c(Cl)cccc3Cl)o2)CC1	16%
NC(=O)CSc1nnc(-c2ccc(O)cc2)n1Cc1ccco1	0%
CCOC(=O)C1CCCN(Cc2nc(N)nc(Nc3ccc(C)cc3)n2)C1 (stereo not given)	0%
O=C1c2ccccc2C(Nc2ccc(F)cc2F)N1CCN1CCOCC1 (stereo not given)	0%
Oc1ccccc1-c1nnc(COc2ccc(Cl)cc2Cl)o1	1%
